Assay [1] can be described thus: E. coli DRC41 culture turbidity changes, primary screen, E. coli filamentation inducer project, strain DRC41, OD650, 48 h (AID 1152).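 Also: E. coli MC1000 strain DRC41 lacking acrAB efflux pump and sulA.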 The note with it: E. coli DRC41 (acrAB sulA), higher = more signal, called active from +8 up or from −8 down.
The nature of assay [2]: small-molecule binders of probe aLefty1, primary screen, biochemical, small-molecule microarray, 635/667 nm fluorescence (AID 1153).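 Also: score merges spot fluorescence with signal-to-noise ratio from the scanned slide images.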 The note with it: higher = more signal.
The nature of assay [3]: PSAC antagonists in infected red cells, primary screen, cell-based, P. falciparum Indochina, OD700, 1 h (AID 1154). The note with it: P. falciparum Indochina infected RBC osmotic lysis, higher = more signal, called active from +8 up or from −8 down.
Assay [4] is described as follows: PSAC antagonists in infected red cells, primary screen, cell-based, P. falciparum Indochina, OD700, 2 h (AID 1155).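 Also: lysis reports solute entry through the parasite surface anion channel PSAC; channel blockers reduce lysis of infected cells.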 The note with it: P. falciparum Indochina infected erythrocytes, osmotic lysis OD700; higher = more signal, called active from +8 up or from −8 down.
The nature of assay [5]: osmotic lysis modulators in infected erythrocytes, primary screen, PSAC antagonist project, cell-based, P. falciparum Indochina, OD700, 3 h (AID 1156). The note with it: higher = more signal, called active from +8 up or from −8 down.
Assay [6] in a line: PSAC antagonists in infected red cells, primary screen, cell-based, P. falciparum Indochina, OD700, 18 h (AID 1157). The note with it: P. falciparum Indochina infected erythrocytes, osmotic lysis OD700, 18 h; higher = more signal, called active from +8 up or from −8 down.
A short description of assay [7]: modulators of S6 phosphorylation in cells, primary screen, cell-based, A549, cytoblot, luminescence, serum-stimulated (AID 1158).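 Also: serum-stimulated A549 lung adenocarcinoma cells; signal is phosphorylated S6 detected by cytoblot immunostaining with HRP secondary.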 The note with it: A549 phospho-S6 cytoblot, 5 h, higher = more signal.
Assay [8] has as its target NADPH oxidase 2 (Homo sapiens) (UniProt P04839). Nature of the assay: NOX2-dependent H2O2 signal modulators, primary screen, NOX inhibitor project, cell-based, HEK293-NOX2, PMA-stimulated, Amplex Red fluorescence (AID 1159). Also: test concentration not given here. The note with it: 45 min, higher = more signal, called active from +8 up or from −8 down.
Assay [9] has as its target NADPH oxidase 4 (Homo sapiens) (UniProt Q9NPH5). Nature of the assay: NOX4-dependent H2O2 signal modulators, primary screen, NOX inhibitor project, cell-based, HEK293-NOX4, tetracycline-induced, Amplex Red fluorescence (AID 1160). The note with it: 45 min, higher = more signal, called active from +8 up or from −8 down.
Assay [10] concerns the target NADPH oxidase 5 (Homo sapiens) (UniProt Q96PH1). Nature of the assay: NOX5-dependent H2O2 signal modulators, primary screen, NOX inhibitor project, cell-based, HEK293-NOX5, Amplex Red fluorescence (AID 1161). The note with it: HEK293-NOX5, ionomycin, 45 min, higher = more signal.
Assay [11] is described as follows: A549 cell viability effects, profiling panel, calcein-AM fluorescence, 48 h, basal (AID 1162). Also: test concentration not given here. The note with it: higher = more signal.
A short description of assay [12]: adipocyte viability effects, profiling panel, cell-based, 3T3-L1 adipocytes, calcein-AM fluorescence, 48 h, basal (AID 1163). Also: test concentration not given here. The note with it: 3T3-L1 adipocytes viability, higher = more signal.
Assay [13] in a line: HepG2 cell viability effects, profiling panel, calcein-AM fluorescence, 48 h, basal (AID 1164). Also: test concentration not given here. The note with it: higher = more signal.
The nature of assay [14]: MM1S cell viability effects, profiling panel, calcein-AM fluorescence, 48 h, basal (AID 1165).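 Also: viability of MM1S multiple myeloma cells under basal unstimulated conditions; test concentration not given here.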 The note with it: higher = more signal.
A short description of assay [15]: basal RPMI8226 viability, no added stimulus, profiling panel, cell-based, calcein-AM fluorescence, 48 h, PK04 Diversity Set (AID 1166).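 Also: cells grown under basal conditions without added stimulus; test concentration not given here.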 The note with it: RPMI8226 myeloma viability, higher = more signal.
A short description of assay [16]: basal HepG2 mitochondrial membrane potential changes, profiling panel, cell-based, JC-1 fluorescence, 24 h, 100 nL compound (AID 1167). Also: test concentration not given here. The note with it: higher = more signal.
Assay [17] in a line: basal 3T3-L1 adipocyte mitochondrial potential changes, profiling panel, cell-based, JC-1 fluorescence, 3T3-L1 adipocytes, 24 h, 100 nL compound (AID 1168). Also: test concentration not given here. The note with it: JC-1 mitochondrial fluorescence, higher = more signal, called active from +8 up or from −8 down.
Assay [18] is described as follows: basal RPMI8226 mitochondrial membrane potential changes, profiling panel, cell-based, JC-1 fluorescence, 24 h, 100 nL compound (AID 1169). Also: test concentration not given here. The note with it: RPMI8226 myeloma, JC-1 mitochondrial potential fluorescence, higher = more signal.
Assay [19] can be described thus: basal MM1S mitochondrial membrane potential changes, profiling panel, cell-based, JC-1 fluorescence, 24 h, 100 nL compound (AID 1170). Also: test concentration not given here. The note with it: higher = more signal.
Assay [20] can be described thus: A549 lung cancer cell viability effects, profiling panel, resazurin fluorescence, 24 h, PK04 Diversity Set (AID 1171). Also: test concentration not given here. The note with it: higher = more signal, called active from +8 up or from −8 down.

The source made the active and inactive calls.

Sequence of NADPH oxidase 2 (Homo sapiens) (P04839 whole entry, looked up): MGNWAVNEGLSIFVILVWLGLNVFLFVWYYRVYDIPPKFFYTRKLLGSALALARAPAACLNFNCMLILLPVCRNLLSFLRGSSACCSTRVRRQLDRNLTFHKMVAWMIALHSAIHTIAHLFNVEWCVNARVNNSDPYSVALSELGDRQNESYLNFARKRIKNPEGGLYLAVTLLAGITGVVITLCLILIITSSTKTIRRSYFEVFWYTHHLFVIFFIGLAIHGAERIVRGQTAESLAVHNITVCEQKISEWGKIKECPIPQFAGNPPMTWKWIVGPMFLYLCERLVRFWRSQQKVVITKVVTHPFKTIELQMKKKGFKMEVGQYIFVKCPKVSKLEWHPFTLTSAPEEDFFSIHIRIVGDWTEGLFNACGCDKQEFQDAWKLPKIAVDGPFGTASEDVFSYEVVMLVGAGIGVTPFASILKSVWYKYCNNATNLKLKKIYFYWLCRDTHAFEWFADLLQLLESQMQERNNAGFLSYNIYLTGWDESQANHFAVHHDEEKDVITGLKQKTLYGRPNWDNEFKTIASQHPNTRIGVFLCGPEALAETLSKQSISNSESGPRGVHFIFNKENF
Sequence of NADPH oxidase 5 (Homo sapiens) (Q96PH1 whole entry, looked up): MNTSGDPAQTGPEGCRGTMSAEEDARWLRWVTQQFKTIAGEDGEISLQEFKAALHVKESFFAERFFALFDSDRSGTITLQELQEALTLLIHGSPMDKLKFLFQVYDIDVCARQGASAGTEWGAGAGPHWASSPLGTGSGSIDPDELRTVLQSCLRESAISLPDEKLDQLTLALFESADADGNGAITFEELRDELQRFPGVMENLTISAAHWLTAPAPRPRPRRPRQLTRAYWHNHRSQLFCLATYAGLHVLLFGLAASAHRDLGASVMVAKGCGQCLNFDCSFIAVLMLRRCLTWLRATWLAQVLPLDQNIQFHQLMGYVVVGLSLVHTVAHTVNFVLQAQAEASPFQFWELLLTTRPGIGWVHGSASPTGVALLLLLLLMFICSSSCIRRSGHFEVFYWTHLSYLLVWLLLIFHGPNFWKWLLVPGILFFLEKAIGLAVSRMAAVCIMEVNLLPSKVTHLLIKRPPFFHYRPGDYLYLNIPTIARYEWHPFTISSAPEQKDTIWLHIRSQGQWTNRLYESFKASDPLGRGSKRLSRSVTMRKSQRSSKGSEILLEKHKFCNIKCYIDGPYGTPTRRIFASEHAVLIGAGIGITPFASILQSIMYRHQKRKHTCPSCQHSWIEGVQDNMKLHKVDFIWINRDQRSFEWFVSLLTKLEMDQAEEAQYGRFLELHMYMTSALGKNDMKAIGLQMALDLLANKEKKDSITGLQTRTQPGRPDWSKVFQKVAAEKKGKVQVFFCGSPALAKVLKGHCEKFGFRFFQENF
Sequence of NADPH oxidase 4 (Homo sapiens) (Q9NPH5 whole entry, looked up): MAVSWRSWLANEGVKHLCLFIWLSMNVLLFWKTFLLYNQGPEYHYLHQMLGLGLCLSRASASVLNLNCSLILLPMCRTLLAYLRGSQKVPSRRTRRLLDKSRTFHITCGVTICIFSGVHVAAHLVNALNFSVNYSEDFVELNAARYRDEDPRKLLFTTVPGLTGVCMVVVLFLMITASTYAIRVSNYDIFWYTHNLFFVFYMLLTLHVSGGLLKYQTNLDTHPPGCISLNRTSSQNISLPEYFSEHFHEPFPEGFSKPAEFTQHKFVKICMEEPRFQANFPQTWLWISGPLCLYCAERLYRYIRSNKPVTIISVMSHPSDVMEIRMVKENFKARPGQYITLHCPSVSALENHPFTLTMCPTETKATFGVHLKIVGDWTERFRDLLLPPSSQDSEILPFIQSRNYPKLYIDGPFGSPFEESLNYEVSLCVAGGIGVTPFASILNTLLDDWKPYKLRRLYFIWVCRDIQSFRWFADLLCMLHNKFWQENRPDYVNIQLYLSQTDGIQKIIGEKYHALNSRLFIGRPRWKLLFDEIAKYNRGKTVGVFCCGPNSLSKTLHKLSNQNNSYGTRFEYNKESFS

Turning to `CN(C)CCCCCCNC(=O)[C@@H]1C[C@@H]2C(=O)N[C@@H](CCCCN)C(=O)N2[C@@H]1c1cccc(OCCO)c1`, the z-score in assay [1] is -0.374 (inactive); in assay [3], 1.59 (inactive); in assay [4] it was -0.644 (inactive); in assay [5], 0.0026 (inactive); in assay [6], -2.47 (inactive); in assay [7], 1.51. In addition, the z-score is 0.853 (inactive) in assay [8]; 0.7 (inactive) in assay [9]; 1.95 in [10]; 0.73 in assay [11]; 0.565 in [12]; 1.25 in assay [13]. The z-score was -0.137 in assay [14]; 0.207 in [15]; 1.87 in assay [16]; 0.247 (inactive) in [17]; -0.209 in [18]; 0.135 in assay [19]. In assay [20], the z-score is 0.159 (inactive). Further, in [2], the composite z-score is 2.74.

For `Cc1ccc(S[C@]2(C(=O)NC(C)C)CC(=O)N(Cc3ccccc3Cl)[C@@H]2c2ccc(CO)cc2I)cc1`, the z-score is -0.462 (inactive) in [1]; 11.2 (active) in assay [3]; 1.44 (inactive) in [4]; 0.681 (inactive) in [5]; 0.377 (inactive) in assay [6]; -0.487 in assay [7]. Moreover, the z-score in [8] was 0.769 (inactive); in assay [9], -1.51 (inactive); in [10], 0.183; in [11], -0.0542; in [12] it was -0.05; in assay [13], -0.125. Further, the z-score in assay [14] is -2.71; in [15] it was -1.58; in [16] it was -1.08; in assay [17] it was -0.443 (inactive); in [18] it was -0.195; in [19], -1.6. Moreover, the z-score in assay [20] was 1.11 (inactive). Also, the composite z-score in assay [2] is 0.0023.

As for `CC(C)(C)OC(=O)CC[C@@]12N=C(c3ccc(OCCCO)cc3)O[C@@H]1c1ccccc1N(CCS(=O)(=O)c1ccccc1)C2=O`, the z-score was 0.864 (inactive) in assay [1]; 30.9 (active) in assay [3]; 27.6 (active) in [4]; 3.49 (inactive) in [5]; 8.22 (active) in [6]; 1.84 in assay [7]. Further, the z-score was -0.619 (inactive) in assay [8]; 0.801 (inactive) in assay [9]; -2.14 in [10]; 2.14 in assay [11]; 0.828 in [12]; 0.116 in assay [13]. Besides, the z-score in assay [14] is -1.6; in assay [15] it was -0.72; in assay [16], 0.741; in assay [17] it was 3.28 (inactive); in assay [18], -0.814; in assay [19], -1.13. For the same compound, the z-score in assay [20] is -1.91 (inactive). This compound also gave a composite z-score in assay [2] of 0.334.

As for `COc1ccc(CCNC(=O)[C@@H]2c3ccccc3C(=O)N(C3Cc4ccccc4C3)[C@H]2c2ccc(CO)cc2)cc1`, the z-score in assay [1] was -0.483 (inactive); in [3] it was 6.43 (inactive); in [4], 0.65 (inactive); in assay [5], 0.474 (inactive); in assay [6] it was 0.183 (inactive); in assay [7], -0.484. The z-score in [8] was -3.31 (inactive); in [9] it was -0.185 (inactive); in assay [10] it was -3.47; in assay [11] it was 0.595; in assay [12], 0.0644; in assay [13], 0.0079. Also, the z-score is -0.532 in assay [14]; -0.0245 in assay [15]; 1.6 in assay [16]; 0.00592 (inactive) in [17]; -0.78 in [18]; -0.0799 in assay [19]. In addition, the z-score in [20] was 1.39 (inactive). In assay [2], the composite z-score was -0.0544.

These data come from PubChem BioAssay.
